These results are taken from PubChem BioAssay (NCATS).

Molecules are shown by their SMILES. Records with an inconclusive call do not appear. Calls of active or inactive are those of the source. Calls follow the shape of the dose curve; as a rule, active = well fitted inhibition curve with a large enough effect; inconclusive = small, poorly fitted or top-dose-only effect; inactive = no such curve, though single readings can be large or run the other way.
Potency is read from the fitted curve at half-maximal effect.

A short description of the test: S16 Schwann cell PMP22 intronic element firefly luciferase assay (AID 624032). Also: nearly all actives have a fitted effect of over 30% in size.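 As to activity change, negative = inhibition: plate controls were DMSO for no effect and PTC124 positive control mean for full effect.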 As to conditions: S16 rat Schwann cells, PMP22 element FLuc, 24 h; series mostly up to 57.5 µM; activity change, negative = inhibition: at the top concentration. In outline: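 Luciferase reporter of PMP22 intronic-element expression in stably transfected S16 rat Schwann cells, read by ONE-Glo luminescence after 24 h compound exposure at 37 C. Activity scaled between DMSO (0%) and positive-control PTC124; concentration-effect curves quality-classified.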
Consider `O=C(Oc1cccc2cccnc12)c1ccccc1`, for which the Potency is 9.07 µM (active).

Regarding `Clc1ccc2c(c1)CCc1cccnc1C2=C1CCNCC1`, the Potency was 28.7 µM (active).

Turning to `CN1CCc2cc(Cl)c(O)cc2[C@H]2c3ccccc3CC[C@@H]21`, the “activity change, negative = inhibition” value was -1.59% (inactive).

On to `OC(c1ccccc1)(c1ccccc1)C1CCNCC1`, for which the “activity change, negative = inhibition” value was 13.5% [at 25.7 µM] (inactive).

For `CC(Cc1ccccc1)NCc1ccccc1Cl` (stereo not given), the “activity change, negative = inhibition” value was 16.4% (inactive).

Turning to `CCCCCCCCCCCCCCCC[n+]1ccccc1`, the Potency is 10.2 µM (active).

Regarding `CN1C[C@H](C(=O)N[C@]2(C)O[C@@]3(O)[C@@H]4CCCN4C(=O)[C@H](Cc4ccccc4)N3C2=O)C[C@@H]2c3cccc4[nH]cc(c34)C[C@H]21`, the Potency was 25.6 µM (active).

For the compound `COC(=O)C1=C(C)NC(C)=C(C(=O)OC)C1c1ccccc1[N+](=O)[O-]`, the Potency is 18.1 µM (active).

With `NC(N)=NN=C(/C=C/c1ccc([N+](=O)[O-])o1)/C=C/c1ccc([N+](=O)[O-])o1`, the Potency is 7.21 µM (active).

With `C[C@]12Cc3nonc3C[C@@H]1CC[C@@H]1[C@@H]2CC[C@@]2(C)[C@H]1CC[C@]2(C)O`, the Potency is 14.4 µM (active).
